Assay outcomes as filed in PubChem BioAssay.
HP1b chromo inh – HTS for Inhibitors of HP1-beta Chromodomain Interactions with Methylated Histone Tails; hit rate 0.56% among 390,000; Potency, µM (highest dose often 114 µM), usual class: inhibitors; AlphaScreen HP1-beta / biotin-H3K9me3 peptide binding; Chromobox protein homolog 1 (Homo sapiens), P83916; note: nearly all actives have a fitted effect of over 70% in size
Target sequence (P83916 whole entry, looked up): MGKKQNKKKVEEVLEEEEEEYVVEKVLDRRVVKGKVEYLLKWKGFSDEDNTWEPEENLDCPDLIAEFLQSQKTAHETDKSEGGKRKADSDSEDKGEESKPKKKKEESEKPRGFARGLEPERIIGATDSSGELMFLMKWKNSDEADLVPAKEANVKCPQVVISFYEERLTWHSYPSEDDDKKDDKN
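HP1-beta protein (50 nM final) preincubated 30 min at room temperature with biotinylated H3(1-18)K9me3 peptide (50 nM) in PBS pH 7.4, 0.01% Tween-20, then compound added for 30 min. AlphaScreen streptavidin donor/nickel chelate acceptor beads (10 ug/mL final), 30 min dark, luminescence read.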
BAZ2B inh – qHTS Assay for Inhibitors of BAZ2B; AlphaScreen BAZ2B-H3K14Ac peptide displacement; Potency, µM (titrated, usually from 114 µM), most hits filed as inhibitors; hit rate 4.4% among 360,000; AID 504333, 2011; note: nearly all actives have a fitted effect of over 60% in size
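BAZ2B 50 nM plus b-H3(5-23)K14Ac 50 nM, PBS pH 7.4/0.01% Tween-20, 30 min RT; compound added (max 110 uM), 30 min RT; streptavidin donor/Ni-chelate acceptor beads 10 ug/mL final, 20 min dark; AlphaScreen read.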
CtBP-E1A blk – qHTS Assay for Inhibitors of the CtBP/E1A Interaction. CtBP / adenovirus E1A interaction (AlphaScreen). AlphaScreen GST-E1A/His-CtBP binding, 1536-well; active compounds read low. activity change, % (concentration not given with the values). hit rate 0.49% among 340,000; in the data active = activity change below about -65%; inconclusive = mostly about -30% to -63%
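In 5 uL wells, 23 nL compound meets equimolar GST-E1A and His-CtBP (5X stock 125 nM each) for 2 h, 37 °C. Beads (5X, 50 ug/mL) then 1 h, 37 °C, dark.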
JMJD2A Tudor inh – qHTS Assay for Inhibitors of JMJD2A-Tudor Domain | AlphaScreen JMJD2A-Tudor / H3K4me3 peptide binding | Potency, µM (highest dose often 114 µM), usual class: inhibitors | hit rate 4.4% among 390,000 | AID 504339, 2011; note: nearly all actives have a fitted effect of over 50% in size
G9a inh – qHTS Assay for Inhibitors of Histone Lysine Methyltransferase G9a. Histone-lysine N-methyltransferase EHMT2 (Homo sapiens), Q96KQ7. G9a H3K9 monomethylation, AlphaScreen, 2 h. Potency, µM (series often up to 102 µM), usual class: inhibitors. hit rate 8.8% among 350,000. AID 504332, 2011; note: nearly all actives have a fitted effect of over 75% in size
Target sequence (Q96KQ7 913-1193 limits assumed): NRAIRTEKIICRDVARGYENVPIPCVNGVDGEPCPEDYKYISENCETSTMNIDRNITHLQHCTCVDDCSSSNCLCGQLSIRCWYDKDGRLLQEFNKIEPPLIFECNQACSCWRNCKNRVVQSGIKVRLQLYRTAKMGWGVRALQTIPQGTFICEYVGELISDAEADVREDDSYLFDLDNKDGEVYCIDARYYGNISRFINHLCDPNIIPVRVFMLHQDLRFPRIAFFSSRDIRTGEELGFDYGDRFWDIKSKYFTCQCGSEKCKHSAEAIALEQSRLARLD
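AlphaScreen detection with an anti-monomethyl H3K9 antibody quantified product after a 2 h room-temperature reaction containing 500 nM biotinylated H3K9 peptide, 20 µM SAM and 20 nM enzyme, which had been preincubated 15 min with compound.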
Six1-Eya2 inh – qHTS Assay for Inhibitors of the Six1/Eya2 Interaction | hit rate 0.56% among 360,000 | AlphaScreen GST-Six1/His-Eya2 binding, biochemical; active compounds read low | Homeobox protein SIX1 (Homo sapiens) + Protein phosphatase EYA2 (Homo sapiens), … | activity change, % (no concentration beside the values); in the data active = activity change below about -65%; inconclusive = mostly about -30% to -63%
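Six1/Eya2 binding was read as AlphaScreen signal after compounds were pinned into GST-Six1 plus His-tagged Eya2 (5X stock 250/500 nM) in pH 8.0 Tris/NaCl/TCEP buffer, beads added, then incubated 1 h, 37 C, dark.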
A number is an active result; n = inactive; u = inconclusive; x = not tested or not shown; [ ] = remark or other dose. Sampled rows, rich in hits. Any-hit rate of the full collection: about 10%. Unless noted, calls come from the whole dose curve; as a rule, active = well fitted inhibition curve with a large enough effect; inconclusive = small, poorly fitted or top-dose-only effect; inactive = no such curve, though single readings can be large or run the other way.

SMILES	HP1b chromo inh	BAZ2B inh	CtBP-E1A blk	JMJD2A Tudor inh	G9a inh	Six1-Eya2 inh
O=C1NC(=O)C(=Cc2cc([N+](=O)[O-])ccc2N2CCCCC2)C(=O)N1	n	n	n	n	n	n
CC(C)[N+](C)(CCC(C(N)=O)(c1ccccc1)c1ccccc1)C(C)C	u	n	n	25µM	n[2.33 µM]	n
CCC(C)(S(=O)(=O)CC)S(=O)(=O)CC	x	x	x	x	n[12.7 µM]	x
COc1ccc(C(=O)NC(=S)N2C[C@H]3C[C@H](C2)c2cccc(=O)n2C3)cc1OC	n	n	n	n	45µM	n
CN1C(=O)/C(=C/c2cccn2-c2ccc3ccccc3c2)C(=O)NC1=S	n	45µM	n	u	u	-79
C(#CCN1CCOCC1)COC/C=C/c1ccccc1	n	n	n	n	45µM	n
COc1ccc(C(=O)N2CCC3(CC2)OCCO3)cc1	n	n	n	n	x	n
C=CCOC(Cn1ccnc1)c1ccc(Cl)cc1Cl (stereo not drawn)	n	n	x	n	n[12.7 µM]	n
O=C(c1ccc(F)cc1)N1CCC2(CC1)OCCO2	n	n	x	n	x	n
CN1CCN(Cc2cc(C(C)(C)C)c(O)c(C(C)(C)C)c2)CC1	u	u	n	2.2µM	8.9µM	n
O=C1NC(=O)C(=Cc2ccc(Oc3ccc([N+](=O)[O-])cc3)cc2)C(=O)N1	n	n	n	56.2µM	35.5µM	n
COc1cc2c3cc1Oc1cc(ccc1O)C[C@@H]1c4c(cc(OC)c(O)c4Oc4cccc(c4)C[C@H]3N(C)CC2)CC[N+]1(C)C	x	x	x	x	n[21.5 µM]	x
COC(=O)C1=C(c2ccc(F)cc2OCc2ccccc2)C[C@@H]2CC[C@H]1N2C(=O)NCc1ccc(N(C)C)cc1	u	10µM	n	22.4µM	n[2.33 µM]	u
N#Cc1cccc(NC(=O)N2CC[C@@]3(CCCN(C(=O)Oc4ccccc4)C3)C2)c1	x	x	x	x	n[12.7 µM]	x
CNC(=O)OCCc1n(C)cc[n+]1C	n	n	n	n	14µM	n
COc1cccc(-n2c(/C=C/c3ccc(O)c(O)c3)nc3ccccc3c2=O)c1	n	u	n	u	44.7µM	n
COc1cc(OC2CCN(C(C)=O)CC2)ccc1C(=O)N1CCC(N2C(=O)OCc3ccccc32)CC1	x	x	x	x	n	x
O=[N+]([O-])c1cc(S(=O)(=O)c2ccc(O)c([N+](=O)[O-])c2)ccc1O	u	50µM	n	56µM	u	u
O=C(NC1CCCCC1)Oc1cc2oc(=O)sc2cc1Cl	n	n	n	n	39.8µM	n
CN1C(=O)C(=Cc2ccc(N3CCOCC3)c([N+](=O)[O-])c2)C(=O)N(C)C1=O	x	n	x	x	35.5µM	x
Cn1c(O)c(/C=C2\C=Nc3ccccc32)c(=O)n(C)c1=O	n	n	x	n	u	n
Cc1cccc(-n2c(O)c(C=Nc3ccc(Br)cn3)c(=O)[nH]c2=O)c1	n	n	n	10µM	x	n
COc1ccc(CNCCc2c[nH]c3ccccc23)c(OC)c1C	u	56.2µM	n	5.62µM	15.8µM	n
O=C1CCC(c2ccccc2)(C2CCN(Cc3ccccc3)CC2)C(=O)N1 (stereo not drawn)	n	n	n	n	n	n
O=c1c2ccccc2nc(/C=C/c2ccccc2O)n1-c1ccc(Br)cc1	n	n	x	n	n	x
SMILES	HP1b chromo inh	BAZ2B inh	CtBP-E1A blk	JMJD2A Tudor inh	G9a inh	Six1-Eya2 inh
CC/C(=N\Nc1ccccc1)c1c(O)n(C)c(=O)n(C)c1=O	n	n	n	n	22µM	n
O=c1[nH]c(=O)n([C@H]2C[C@H](O)[C@@H](CO)O2)cc1/C=C/Br	x	x	x	x	n[12.7 µM]	x
COC(=O)C1=C(c2cccc(OCc3ccccc3)c2)C[C@@H]2CC[C@H]1N2C(=O)NCc1ccc(N(C)C)cc1	u	10µM	u	20µM	n[2.33 µM]	u
Cc1ccc(S(=O)(=O)N[C@@H](CCCCN)C(=O)CCl)cc1	n	x	n	u	28.2µM	n
O=C(NC1C(=O)NNC1c1ccc(Cl)cc1)c1ccc(F)cc1 (stereo not drawn)	n	n	x	n	u	n
CN(C(=O)Cc1ccccc1)[C@H](CN1CCCC1)c1ccccc1	x	x	x	x	n	x
CCCCCCN1CCN(c2ccccc2Cl)CC1	n	71µM	x	56µM	n	n
Cc1cc(C)cc(OCC(=O)Nc2ccc(Cl)cc2C(=O)c2ccccc2)c1	n	n	x	n	n	x
CC(C)CC[C@@H](O)[C@](C)(O)C1CC[C@@]2(O)C3=CC(=O)[C@@H]4C[C@@H](O)[C@@H](O)C[C@]4(C)C3CC[C@]12C (stereo partly drawn)	n	x	n	n	x	n
COc1cc(CN2CCN(C(=O)Cc3ccccc3)CC2)cc(OC)c1OC	u	u	n	7.08µM	25.1µM	n
C/C(=N\Nc1cccc2ccccc12)c1c(O)n(Cc2ccccc2)c(=O)[nH]c1=O	u	u	n	79µM	1.6µM	n
O=C(c1ccccc1)c1cn(CC(=O)N2CCCC2)c2ccccc12	n	n	n	n	n	n
CN(C)c1ccc(/C=C2/C(=O)NC(=O)N(Cc3ccco3)C2=O)cc1	n	n	n	n	u	n
CC/C(=N\Nc1ccccc1)c1c(O)n(-c2ccccc2)c(=O)[nH]c1=O	n	n	n	n	40µM	n
CN1CCN(Cc2ccc(N)cc2)CC1	n	n	n	n	n[0.501 µM]	n
O=C1NC(=O)C(=Cc2ccc(N3CCN(C(=O)c4ccccc4)CC3)c([N+](=O)[O-])c2)C(=O)N1	u	u	n	39.8µM	11.2µM	n
O=C(NC(=S)N1C[C@H]2C[C@H](C1)c1cccc(=O)n1C2)c1ccc(Cl)cc1Cl	n	n	n	n	40µM	n
CN1C(=O)C(=Cc2ccccc2OCc2ccccc2Cl)C(=O)N(C)C1=O	n	n	n	n	n	n
O=c1[nH]c(=S)[nH]c(O)c1/C=N/N1CCOCC1	n	n	x	n	50µM	n
COc1cc(CNC(=O)CCCC/C=C/C(C)C)ccc1O	n	n	n	n	n	n
Cn1cccc1-c1cccnc1	x	x	x	x	n	x
Cc1[nH]c2ccc(OC(F)(F)F)cc2c1CCNCc1ccc(Cl)cc1	u	50µM	n	13µM	u	n
